ATXN2 expr inh – Primary qHTS for Inhibitors of ATXN expression; AID 1745845, 2022; 360,000 compounds, 0.72% hits; HEK-293 ATXN2-luciferase reporter, luminescence, 24 h; Potency, µM (titrated, usually from 57 µM), for inactives: top-dose activity change, negative = inhibition, actives largely listed as inhibitors; also: potency is read from the fitted curve at half-maximal effect; % is scaled to controls: 0 for no effect and ±100 for the full control effect; nearly all actives have a fitted effect of over 55% in size
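qHTS (up to 57 uM final) was run with 24 h compound exposure of reporter cells at 37 °C. Each well was multiplexed: SteadyGlo luminescence measured ATXN2-luciferase expression after a fluorogenic Gly-Phe-AFC viability readout (25 uM final).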
ATXN viability – Viability Counterscreen for Primary qHTS for Inhibitors of ATXN expression; AID 651635, 2014; Potency, µM (doses to about 56.7 µM), usual class: cytotoxic; S2 cells (HEK-293 line with an ATXN2-luciferase reporter) viability, CellTiter-Fluor protease fluorescence, 24 h; 400,000 compounds, 0.49% hits; also: potency is read from the fitted curve at half-maximal effect; nearly all actives have a fitted effect of over 40% in size
D3 ag – qHTS of D3 Dopamine Receptor Agonist: qHTS; D(3) dopamine receptor (Homo sapiens), P35462; D3R DiscoveRx beta-arrestin cells, luminescence, 90 min; max activation, %; 410,000 compounds, 0.58% hits; AID 652048, 2013; in the data active = max activation above about 30%; also: 0% is about no effect
Target sequence (P35462 whole entry, looked up): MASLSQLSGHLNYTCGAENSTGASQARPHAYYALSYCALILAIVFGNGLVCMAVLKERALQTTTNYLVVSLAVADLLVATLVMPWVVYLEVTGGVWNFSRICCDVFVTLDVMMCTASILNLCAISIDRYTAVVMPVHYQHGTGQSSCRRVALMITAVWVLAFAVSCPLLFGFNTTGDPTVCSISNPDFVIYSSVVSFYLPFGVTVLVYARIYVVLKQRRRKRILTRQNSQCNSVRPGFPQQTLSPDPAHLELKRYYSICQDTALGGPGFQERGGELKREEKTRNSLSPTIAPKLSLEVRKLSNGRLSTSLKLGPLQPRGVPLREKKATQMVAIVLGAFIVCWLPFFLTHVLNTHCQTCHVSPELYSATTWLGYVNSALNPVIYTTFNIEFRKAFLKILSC
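Agonist-mode cell screen: cells plated at 1500/well and incubated overnight at 37 °C, then exposed to library compounds for 90 min at 37 °C. Detection reagent was added for 30–60 min at room temperature, and luminescence was read.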
HepG2 tox – qHTS for Inhibitors of TGF-b: Cytotox Counterscreen | HepG2 CAGA-GFP viability, ATP luminescence, 18 h | Potency, µM (series often up to 46.1 µM), for inactives: at the top dose activity change, negative = cytotoxicity, most hits filed as cytotoxic | 410,000 compounds, 0.76% hits | AID 588856, 2011; also: potency is read from the fitted curve at half-maximal effect
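CellTiter-Glo luminescence gave cytotoxicity after 18 hours at 37 degrees C. The cells were HepG2 CAGA-GFP in 1% FBS DMEM, stimulated with 500 pg/mL TGF-beta after compound addition. %Activity was normalised to no-cell wells (complete cell-killing) and DMSO (no toxicity), and curves were fitted and classified.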
DRD3 antagonist – qHTS of D3 Dopamine Receptor Antagonist: qHTS; D3R cells, DiscoveRx beta-arrestin luminescence, antagonist mode; active compounds read low; max response, negative = inhibition, %; 360,000 compounds, 2.5% hits; AID 652054, 2013; in the data active = max response below about -50%; inconclusive = no clear call, values can overlap the other calls; also: % is scaled to controls: 0 for no effect and ±100 for the full control effect
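Cells expressing the human receptor were seeded at 1500 cells/well, incubated overnight at 37 degrees C in 5% CO2, then exposed to library compounds with dopamine controls for 90 minutes at 37 degrees C before luminescent detection.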
TGFb inhibitor – qHTS for Inhibitors of TGF-b; AID 588855, 2011; HepG2 CAGA-GFP TGF-b/SMAD3 reporter, GFP fluorescence, 18 h; TGF-beta stimulated, 500 pg/mL final; Potency, µM (doses to about 46.1 µM), for inactives: top-dose activity, negative = inhibition, usual class: inhibitors; 410,000 compounds, 1.2% hits; also: potency is read from the fitted curve at half-maximal effect; % is scaled to controls: 0 for no effect and ±100 for the full control effect; nearly all actives have a fitted effect of over 65% in size
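HEPG2 CAGA-GFP reporter cells (1000/well, DMEM with 1% FBS) received compounds, then recombinant TGF-beta at 500 pg/mL final for 18 hours at 37 degrees C. Per-cell GFP summed per well was normalised to unstimulated and stimulated DMSO controls before curve fitting.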
Starred values were filed as active, the others as inactive; i = inactive; ? = inconclusive; nt = no result given. Hits are enriched below; roughly 4.8% of the tested compounds scored in any of these assays. Unless noted, calls follow the shape of the dose curve; as a rule, active = well fitted curve in the direction sought with a large enough effect; inconclusive = small, poorly fitted or top-dose-only effect, or another doubt; inactive = no such curve, though single readings can be large; an effect the other way counts as inactive or inconclusive.

SMILES	ATXN2 expr inh	ATXN viability	D3 ag	HepG2 tox	DRD3 antagonist	TGFb inhibitor
Cc1ccc(/C=N\NC(=O)c2csnn2)cc1	34%	i	-10	-3%	-53*	?
Cc1cccc(N(CC(=O)Nc2c(C)n(C)n(-c3ccccc3)c2=O)S(C)(=O)=O)c1C	-1%	i	-10	-5%	-8	2.8µM*
O=C(NC1CCCCC1)c1cc2ccccc2cc1O	53%	i	2	-14%	-1	?
COc1ccccc1C(=O)N1CCOc2ccc(CN3CCN(Cc4ccccn4)CC3)cc2C1	nt	i	nt	nt	nt	nt
Cc1ccnc(NC(=O)c2ccc(C(=O)c3ccccc3)cc2)c1	?	i	-8	-21%	-55*	-9%
O=C(NCCCN1CCOCC1)c1ccc(Sc2ccc(F)cc2)c([N+](=O)[O-])c1	3%	i	-6	-11%	-14	-4%
Cc1ccc(C(C)C)c(OCc2nn(CC(=O)c3ccc(Cl)cc3)c3[n+]2CCCCC3)c1	?	?	-16	-104%	-52*	?
N#CC(=C(N)Sc1ccc(N)cc1)c1ccccc1C(F)(F)F	7%	nt	nt	nt	nt	nt
COc1ccc(CN2CCNC(=O)C2CC(=O)NC2CCOCC2)c(F)c1 (configuration not stated)	-8%	i	6	3%	-14	9%
CC1(C)O[C@@H]2C[C@H]3[C@@H]4CCC5=CC(=O)C=C[C@]5(C)[C@@H]4[C@@H](O)C[C@]3(C)[C@]2(C(=O)CO)O1	-2%	i	nt	nt	nt	nt
Cc1ccc(NC(=O)CN2CCCC2)cc1Br	-3%	i	-26	-8%	-64*	0%
COc1cccc(N=Nc2ccc3cccnc3c2O)c1	nt	nt	-21	-10%	-139*	?
COC(=O)c1c(SC)nc2ccccc2c1OCc1ccc(C)cc1	-5%	i	40*	-16%	nt	-17%
CCOc1ccc(CNC(=O)C2CCN(c3nc4ccccc4nc3C(F)(F)F)CC2)cc1OC	-13%	i	-4	-14%	nt	-25%
CCOC(=O)c1c(C)n(C)c2ccc(OCC(O)CN3CCC(C)CC3)cc12 (configuration not stated)	-23%	i	-21	-13%	-102*	-1%
CCCN(CCC)CCCNC(=O)c1cc2c(-c3ccc(OC)c(OC)c3)nn(C)c2s1	-19%	i	-15	-38%	-92*	-5%
CC(C)N1CCN(c2ccc(OC[C@H]3CO[C@](Cn4cncn4)(c4ccc(Cl)cc4Cl)O3)cc2)CC1	?	?	-53	13µM*	-23	?
O=C(NCCN1CCOCC1)c1cc2sccc2n1Cc1ccc(Cl)cc1	-14%	i	-34	-31%	-96*	-17%
CC1C/C(=N/N2C(=O)CSC2=S)CC(C)(C)C1 (configuration not stated)	-27%	i	-7	-19%	-63*	24%
COc1ccccc1C(=O)N1CCCC(c2nc(SCCN3CCOCC3)ncc2C)C1 (configuration not stated)	nt	i	nt	nt	nt	nt
Cc1c(C2(O)CCCCC2)[nH]c2ccc(C(F)(F)F)cc12	-38%	?	14	-81%	0	?
Cc1ccc(N(CC(=O)Nc2ccc(Br)c(C)c2)S(=O)(=O)c2cccs2)cc1	-3%	i	-2	-10%	nt	-15%
Cc1ccc(-c2ccc(/C=N/NC(N)=S)o2)cc1	32%	i	-2	-18%	-12	?
Clc1cccc(CNc2ccn3nc(-c4ccc(OCCN5CCOCC5)cc4)cc3n2)c1	?	nt	4	-48%	77	11µM*
